Reference: publication PMC10726135, “HNF4α isoforms regulate the circadian balance between carbohydrate and lipid metabolism in the liver”
Whole data set: some 18,000 sequences, median “log2 normalized intensity” near 0.36, cut for the highest 2% near 7.3. Only a selection was taken, and the highest values are over-represented in it overall.

Target: T1, HNF4alpha8 (COS-7 nuclear extract) (Homo sapiens, UniProt P41235-5 1-452)
T1 sequence: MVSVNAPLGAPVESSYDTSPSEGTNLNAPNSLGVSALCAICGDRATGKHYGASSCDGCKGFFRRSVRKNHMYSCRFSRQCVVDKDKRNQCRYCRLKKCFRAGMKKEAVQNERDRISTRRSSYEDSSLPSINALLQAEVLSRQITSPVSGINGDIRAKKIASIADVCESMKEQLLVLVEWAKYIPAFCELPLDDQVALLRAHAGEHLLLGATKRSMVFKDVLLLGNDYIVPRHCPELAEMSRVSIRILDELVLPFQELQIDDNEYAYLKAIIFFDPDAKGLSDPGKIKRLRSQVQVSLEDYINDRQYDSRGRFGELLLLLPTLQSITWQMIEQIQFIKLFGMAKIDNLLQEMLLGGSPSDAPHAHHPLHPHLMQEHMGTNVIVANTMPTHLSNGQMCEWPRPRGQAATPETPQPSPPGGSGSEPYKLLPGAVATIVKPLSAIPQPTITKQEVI
Experiment: protein-binding microarray; COS-7 nuclear extract on double-stranded Agilent 4x180k PBM; binding buffer, salt, pH and temperature not given in the material; high values mean tight binding
Settings: chain copies: 2; label: 3' end of strand 1 on the slide; dsDNA, one strand shown
Procedure, shortened: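 Binding signal is the background-corrected, normalized gProcessedSignal calculated by Agilent software. It was measured by applying nuclear extracts of COS-7 cells transiently transfected with a human HNF4α isoform expression vector to a custom Agilent SurePrint G3 4x180k array of ~44,000 double-stranded ~60-nt test sequences in quadruplicate, then imaging bound HNF4α on an Agilent G2565CA scanner at 2-µm resolution.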

| Sequence | binding signal [log2 normalized intensity] |
| --- | --- |
| AGATCATCCTGCAGTTCCTGATCTTTGACCGCCTAGGGAGATTAGAGTATCGGTCGA | 7.84 |
| TTTGTCCCCCACCTGTGAAGATAAGCTGTCGCCTAGGGAGATTAGAGTATCGGTCGA | 3.17 |
| CAGCATGTCTTCTGACCTTTGGCAATATCTGCCTAGGGAGATTAGAGTATCGGTCGA | 5.1 |
| CCCTCAGAGCTCAGATGAACTTTGCCTTAGGCCTAGGGAGATTAGAGTATCGGTCGA | 6.28 |
| TCACTGACCTCTGCCCTACTGTATATCCTGGCCTAGGGAGATTAGAGTATCGGTCGA | 2.89 |
| TCTTTCAAGATAACAAGGCAAACTTTATCAGCCTAGGGAGATTAGAGTATCGGTCGA | -0.554 |
| CTTTCTATCAGCTCTCCGTGGACTTTGCCCGCCTAGGGAGATTAGAGTATCGGTCGA | 9.95 |
| GCCCTTTGCCCTTTGCCCAACCCTCTCCCAGCCTAGGGAGATTAGAGTATCGGTCGA | 6.2 |
| AAGATCTGTGAAAGAAAAGTACTTTAGTGTGCCTAGGGAGATTAGAGTATCGGTCGA | 0.992 |
| TTTTGATCAAGGAGGACTTTGGAATGGCAGGCCTAGGGAGATTAGAGTATCGGTCGA | 4.79 |
| TATCAGCTTTGAGACACCTGGCCAAGTACAGCCTAGGGAGATTAGAGTATCGGTCGA | -0.899 |
| TGATCTTTGAAACATAACAGCAACAACACAGCCTAGGGAGATTAGAGTATCGGTCGA | 0.241 |
| TCAGAAACAGGAATTCAAAGGTGCAAAGGTGCCTAGGGAGATTAGAGTATCGGTCGA | 2.84 |
| GGCATGGGAAGCAGTGAGGGTGGGTTCAAAGCCTAGGGAGATTAGAGTATCGGTCGA | 1.64 |
| TATCTTCTTTCAGTGTTGACCTTTGAACATGCCTAGGGAGATTAGAGTATCGGTCGA | 9.23 |
| CCTCTCAGGAATGTGGATGCTAAAAGTGAAGCCTAGGGAGATTAGAGTATCGGTCGA | -0.262 |
| ATGCTGGTCTCCTTGCCCCACCCCCCACCCGCCTAGGGAGATTAGAGTATCGGTCGA | 7.48 |
| GAAGGAGAGTGACCTCTGCTTGAAGGCATTGCCTAGGGAGATTAGAGTATCGGTCGA | 1.78 |
| AGCACCTGAAGAATTTGGACTTTGCACTAAGCCTAGGGAGATTAGAGTATCGGTCGA | 9.19 |
| AGATACTGAATCTCCCAGTGCTTTGATCTTGCCTAGGGAGATTAGAGTATCGGTCGA | 1.39 |
| CTGTACACTTACAAGTGTACAAAGGTCACTGCCTAGGGAGATTAGAGTATCGGTCGA | 8.53 |
| TTTTTGGCCTTTACCCCTTGAGTTTGAACTGCCTAGGGAGATTAGAGTATCGGTCGA | 4.12 |
| GGTGACCCCTCAGTTTTTCTCTTTTGACCTGCCTAGGGAGATTAGAGTATCGGTCGA | 4.77 |
| CACCTTTGGATCCAGCTCCTGATGTTTGGTGCCTAGGGAGATTAGAGTATCGGTCGA | 2.43 |

| Sequence | binding signal [log2 normalized intensity] |
| --- | --- |
| CATGTTTACTTTTGCAAGGTTTGTTCTTATGCCTAGGGAGATTAGAGTATCGGTCGA | 1.87 |
| CCCCCAGTGGAATGTGCCCTTTGACCTCTCGCCTAGGGAGATTAGAGTATCGGTCGA | 10.3 |
| CTAACCAGCTCTATCAGTCTGGGTCCAGTCGCCTAGGGAGATTAGAGTATCGGTCGA | 2.82 |
| AACCCGCCCCCTCCCCCTGCCGGCGGCGCAGCCTAGGGAGATTAGAGTATCGGTCGA | 6.05 |
| TGTGAAGAGTGTGGACTTTCACCTCCACCAGCCTAGGGAGATTAGAGTATCGGTCGA | 6.7 |
| TGAAGCGACCCCTCGAGGCAACCTTTGACCGCCTAGGGAGATTAGAGTATCGGTCGA | 9.25 |
| TGTTTTTTGCCCTTTGTACCCACACACACCGCCTAGGGAGATTAGAGTATCGGTCGA | 7.36 |
| ACCAGCAATTTTCAGGGTTAAAAGTTCTGCGCCTAGGGAGATTAGAGTATCGGTCGA | 1.05 |
| TCCAGAATTGTGTGGTTATCTGTTGGGGAAGCCTAGGGAGATTAGAGTATCGGTCGA | 2.14 |
| TCTGGTGCCAAGGAGCCTCTGCAACCTTTGGCCTAGGGAGATTAGAGTATCGGTCGA | 3.43 |
| CCTAAACCTGCAAACCTTTGACCTTTCCATGCCTAGGGAGATTAGAGTATCGGTCGA | 6.22 |
| GGTGTGAGAGGGCAAAGGTCACAGCATTAGGCCTAGGGAGATTAGAGTATCGGTCGA | 7.08 |
| TGCCCTTGACTTTTTGTGGGGGCAGATGTTGCCTAGGGAGATTAGAGTATCGGTCGA | 2.31 |
| AGAGCAAGGGTCAAGGGTCATTTGTTTTTAGCCTAGGGAGATTAGAGTATCGGTCGA | 6.31 |
| GTGACTCTAGGAACCTTTCTCCATACCTCTGCCTAGGGAGATTAGAGTATCGGTCGA | -0.874 |
| GTGTTGACCTCTGGACCTCATCTTCCTCCCGCCTAGGGAGATTAGAGTATCGGTCGA | 5.2 |
| TTGCACTGTGCTTTGTTTACTTAACCTTTGGCCTAGGGAGATTAGAGTATCGGTCGA | 4.5 |
| AACTGTACTTTGGACTGGGGACCTGGTCTGGCCTAGGGAGATTAGAGTATCGGTCGA | 4.79 |
| TACATTGAACTTTGAACACCTCTTCTTTCTGCCTAGGGAGATTAGAGTATCGGTCGA | 5.51 |
| TTCTCTCTTGGACTCTTGGACTCCCTGAAGGCCTAGGGAGATTAGAGTATCGGTCGA | 5.73 |
| GACAGCTGGGCCCTGCCTGACCTGCCCTTTGCCTAGGGAGATTAGAGTATCGGTCGA | 5.01 |
| TTGCCTAACTGCTGCATGTCATGACCTTCAGCCTAGGGAGATTAGAGTATCGGTCGA | 3.69 |
| GCAAAGTTCAACCCTGAATGTGTGCTGGCCGCCTAGGGAGATTAGAGTATCGGTCGA | 1.12 |
| AGATTTGAATATGTACATGGACTTTGAACCGCCTAGGGAGATTAGAGTATCGGTCGA | 10.6 |
